A selection: hits, their analogues and other compounds. The true share with any hit is near 3.6%.
HCT116 PTEN-null = suppresses growth of cells with PTEN deletion | viability, % at 10 µM | AID 827 | hit rate 1.2% among 140,000 | HCT116 PTEN-null viability, CellTiter-Glo, 60 h; stronger effect = lower value;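 active = viability at or below a set limit, 4 SD under the median of all tested compounds, cut at about 3.7% in these data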;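 note: PTEN knockout HCT116 line with beta catenin targeted HCT116 as companion control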
DAT uptake mod = modulates human dopamine transporter uptake under cocaine. Q01959. LLC-PK1 hDAT cells, [14C]-dopamine uptake with cocaine IC80; actives deviate in either direction. B-score at 10 µM. hit rate 1.3% among 110,000;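 active = Z score or B-score, a plate-position-corrected score, falls beyond the plate's 99.7% confidence bounds, in either direction; inactive = both scores lie inside the 99.7% bounds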;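 note: scored against the spread of the other compound wells on the same plate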
Target sequence (Q01959 whole entry, looked up): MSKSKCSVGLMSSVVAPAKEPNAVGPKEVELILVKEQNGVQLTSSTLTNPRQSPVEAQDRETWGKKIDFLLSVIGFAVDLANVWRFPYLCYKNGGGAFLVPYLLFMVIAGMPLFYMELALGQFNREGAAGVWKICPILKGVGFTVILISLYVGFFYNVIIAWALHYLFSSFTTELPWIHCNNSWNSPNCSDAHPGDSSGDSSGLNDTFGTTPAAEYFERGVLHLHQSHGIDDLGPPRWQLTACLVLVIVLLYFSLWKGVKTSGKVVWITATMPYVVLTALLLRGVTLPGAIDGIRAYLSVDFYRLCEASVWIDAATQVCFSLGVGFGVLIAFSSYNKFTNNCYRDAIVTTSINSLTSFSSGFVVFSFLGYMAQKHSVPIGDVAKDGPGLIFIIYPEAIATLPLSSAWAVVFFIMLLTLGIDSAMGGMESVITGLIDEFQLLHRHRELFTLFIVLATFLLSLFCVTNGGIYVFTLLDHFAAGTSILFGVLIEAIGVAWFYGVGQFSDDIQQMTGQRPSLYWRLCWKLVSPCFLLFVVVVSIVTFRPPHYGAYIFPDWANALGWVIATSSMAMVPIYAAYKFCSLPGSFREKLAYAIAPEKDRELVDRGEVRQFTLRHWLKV
bCat KO growth = beta-catenin-lacking colon tumor cell growth suppression | HCT116 beta-catenin knockout viability, CellTiter-Glo, 60 h; stronger effect = lower value | viability, % at 10 µM | hit rate 1.5% among 140,000;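 active = viability at or under a set limit, the compound median less 4 SD, cut at about 6% in these data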;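 note: 0% = Hyamine 1622 control at 20 µM and 100% = untreated cell control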
WT yeast gro inh = growth inhibition of WT yeast, mitochondrial fusion screen; AID 1362; mitochondrial fusion phenotypic screen, WT strain; hit rate 2.1% among 190,000; inhibition, % at 10 µM; in the data active = inhibition above about 58%; tested in S. cerevisiae
* = called active by the depositor; · = no result given.

SMILES	HCT116 PTEN-null	DAT uptake mod	bCat KO growth	WT yeast gro inh
CCOC(=O)COc1ccc2ccccc2c1/C=C/[N+](=O)[O-]	2.6*	·	3.3*	86.0*
CSc1c(CC(=O)Nc2ccc(F)cc2)n(Cc2ccccc2)c2ccccc12	73.1	·	77.9	12.6
Cc1nnc(SCC(=O)Nc2cc(-c3cc(C)c(C)cc3C)nn2-c2ccccc2)s1	69.6	·	69.4	63.0*
Cc1nc2scc(-c3ccc(C(C)(C)C)cc3)c2c(=O)n1N	·	·	·	-9.4
C#Cc1ccc([C@@H]2C=C(C(=O)NCc3ccccc3)O[C@H](OCCCCO)C2)cc1	·	0.278	·	·
Cc1nc2ncccn2c1-c1csc(Nc2ccc(O)cc2)n1	·	·	·	6.5
COc1ccc(-n2cc(CN3CCCC3)c(-c3cccc(F)c3)n2)cc1	·	·	·	25.0
O=C(N/N=C/C(Br)=C/c1ccccc1)c1n[nH]c2c1CCC2	1.7*	-0.298	2.7*	49.9
CCn1nc(C)c(NC(=O)c2cnn3c(C(F)F)cc(-c4ccccc4)nc23)c1C	·	·	·	-8.7
COc1cc(-c2nnc(SCc3c(F)cccc3Cl)o2)cc(OC)c1OC	78.5	1.4	87.2	64.1*
Cc1c(Cl)cnc(NC(=O)COC(=O)Cc2coc3ccc4ccccc4c23)c1Cl	100.2	·	87.0	-6.8
Cc1ccc(S(=O)(=O)N(CC(=O)Nc2ccccc2C(=O)O)c2ccccc2)cc1	·	·	·	-3.8
Cn1cccc1C(=O)Nc1nc(-c2ccccn2)cs1	6.6	0.856	9.9	-1.5
Cc1cccc(C2c3[nH]c4ccccc4c3CCN2C(=O)c2noc3c2CCCC3)n1 (centres undefined)	·	·	·	59.7*
Nc1nc2ccccc2n1/N=C/c1ccc([N+](=O)[O-])s1	2.6*	·	3.5*	15.0
COC(=O)c1c(NC(=O)c2nc3nc(C)cc(C(F)F)n3n2)sc2c1CCC2	79.8	-0.0275	87.6	59.6*
CC1(c2ccc([N+](=O)[O-])cc2)CC(C)(C)N(C(=O)c2ccccc2)c2ccccc21 (centres undefined)	73.3	·	74.2	77.1*
Cc1ccc(-c2nnc3n2CCCCC3)cc1	92.3	-1.28	87.6	73.8*
Cc1cccc(NC(=O)CSc2nnc(CN3CCOCC3)n2C)c1C	·	·	·	-6.6
COc1nc(NCc2ccco2)nc(NC2CCCCC2)n1	96.3	0.68	91.5	17.1
Cc1ccc(C(=O)C(C(=O)/C=C/c2ccccc2)=C2SCCCS2)cc1	3.5*	0.7	2.9*	21.1
CCOC(=O)C1=C(O)/C(=C/c2ccc(CNC(=O)C(=O)Nc3ccc(C)cc3)o2)N=C1C	10.9	-0.00244	7.2	-7.0
CCc1c(C)c(C#N)c2nc3ccccc3n2c1Cl	2.2*	·	4.0*	29.8
COCC(C)NC(=O)/C(=C/c1ccccc1)c1ccccc1 (centres undefined)	·	·	·	-4.7
Cc1ccc(SCCNC(=S)Nc2ccccc2)cc1	106.2	0.0258	113.3	73.7*
SMILES	HCT116 PTEN-null	DAT uptake mod	bCat KO growth	WT yeast gro inh
O=C(OC1C[C@@H]2CC3C[C@H](C1)N2CC3=O)c1c[nH]c2ccccc12 (some centres undefined)	·	-0.0708	·	·
COc1cc(OC)cc(C(=O)NNC(=S)Nc2ccc(S(N)(=O)=O)cc2)c1	·	·	·	-21.2
COc1ccc(Oc2coc3c(CN4CCOCC4)c(O)ccc3c2=O)cc1	84.2	-7.38*	85.2	-21.7
CSc1nc(N)nc(SCC(=O)Nc2ccc(Cl)cc2)c1C#N	76.9	0.265	89.2	13.8
S=c1[nH]nc(-c2ccccc2)n1/N=C/c1ccc(-c2ccccc2Cl)o1	57.6	·	61.4	58.2*
O=C(c1ccccn1)N1CCN(S(=O)(=O)c2ccccc2)CC1	·	·	·	-18.5
Fc1ccc(NC(=S)NCCN2CCOCC2)c(F)c1F	·	·	·	0.3
Cc1ccc(C(=O)N(Cc2ccccc2)C(C)(C)C)cc1C	68.4	·	71.5	12.9
Cc1cccc(NC(=O)c2nc[nH]c2C(=O)N[C@@H](Cc2ccccc2)C(=O)OC(C)(C)C)c1	·	0.81	·	·
C=CCNC(=S)NCC1COc2ccccc2O1 (centres undefined)	88.8	·	93.6	1.5
COc1ccc(C(=O)N2c3cc4c(cc3C(C)=CC2(C)C)OCO4)cc1	58.6	-0.565	63.9	59.9*
CCOC(=O)c1nc(Nc2ccc(Nc3ccccc3)cc2)c2ccccc2n1	·	·	·	71.8*
Cc1nc2sc(C(c3ccc(Br)cc3)N3CC(C)OC(C)C3)c(O)n2n1 (centres undefined)	88.8	2.6*	98.4	-5.8
CC1CCC(C(C)C)C(OCC(O)CNC(C)c2ccccc2)C1 (centres undefined)	·	·	·	67.4*
CCOC(=O)C1CCN(C(=O)Cc2ccc(OC)c(OC)c2)CC1	98.4	-0.0335	99.6	72.3*
CCN(CC(=O)NCc1ccc(Cl)cc1)C(=O)c1ccc(S(=O)(=O)N(C)C)cc1	·	·	·	-8.6
O=C(NCc1cccc(Br)c1)C1CC(c2ccccc2C(F)(F)F)=NO1 (centres undefined)	·	-0.119	·	·
Cc1ccc(S(=O)(=O)N2CCCCC2)cc1NC(=O)COC(=O)c1ccccc1F	·	·	·	-2.0
O=C(N=Nc1c(O)n(Cc2ccccc2)c2ccccc12)c1cc2ccccc2cc1O	1.5*	·	1.7*	69.8*
Cn1c(SCc2c(F)cccc2Cl)nc2c(c1=O)SCC2	·	·	·	66.2*
CCNc1nc(SCCOc2ccc(Cl)cc2Cl)nc(N(C)C)n1	·	·	·	63.8*
O=C(N/N=C/c1ccc(-c2cccc(C(F)(F)F)c2)o1)c1ccccc1O	3.1*	·	10.1	7.3
Cc1nc2c3cc(Cl)ccc3n(CCN3CCCCC3)c2s1	25.3	0.657	21.0	40.3
CCN(CC)c1ncnc2scc(C3COc4ccccc4O3)c12 (centres undefined)	64.6	1.61	69.6	84.7*
COc1ccc(NC(=O)CSc2ccc3c(c2)OCCO3)cc1OC	87.8	-0.621	91.3	86.3*
SMILES	HCT116 PTEN-null	DAT uptake mod	bCat KO growth	WT yeast gro inh
COc1ccc(-n2cc(CNC3CCN(C)CC3)c(-c3cccc(F)c3)n2)cc1	·	·	·	59.0*
O=C(CCc1ccc(Oc2cc([N+](=O)[O-])cc([N+](=O)[O-])c2)cc1)N1CCCCCC1	81.4	·	88.9	66.4*
Nn1c(SCC(=O)Nc2ccc3c(c2)OCO3)nnc1-c1ccncc1	96.4	·	91.5	88.1*
CCOC(=O)c1ccccc1NC(=O)C1CC(=O)N(c2ccccc2)C1 (centres undefined)	·	·	·	13.1
COc1ccc(/C=C/C(=O)c2ccc(C)c([N+](=O)[O-])c2)cc1O	1.4*	·	1.2*	7.8
O=C(Nc1nncs1)c1cc2c(s1)CCC2	·	·	·	-16.2
Cc1ccc(C)c(CN2CCNC2=O)c1	82.5	0.393	71.8	-0.7
CCOc1cc(CNC(C)(C)CO)cc(Br)c1OCc1ccc(Cl)cc1Cl	0.8*	2.53*	0.8*	87.8*
O=C(OCCN1C(=O)c2cccc3c(N4CCOCC4)ccc(c23)C1=O)c1ccccc1Cl	5.3	·	5.3*	39.0
Cc1ccc(C(C#N)c2ccc3c(C(F)(F)F)cc(C(F)(F)F)nc3n2)cc1 (centres undefined)	19.6	-0.0184	27.8	69.4*
Cc1cc(C)n2nc(-c3sccc3-n3cccc3)cc2n1	88.4	-2.61*	90.4	10.7
CCN1CCN(c2cc(-c3ccccc3)nc3cc(-c4cccc(F)c4)nn23)CC1	1.4*	1.11	1.2*	81.9*
Cc1cc(NCc2ccccc2)nc(-c2ccccc2O)n1	27.4	0.496	22.6	61.5*

Screening results: PubChem BioAssay, several laboratories
